PLAP act: PLAP enzyme activators, biochemical, luminescence, HTS. Alkaline phosphatase, placental type (Homo sapiens), P05187. purified PLAP enzyme, luminescent substrate read-out; hits give high values. activation fold at 20 µM. 96,000 tested, 1.2% active; in the data active = activation fold above about 2
Target sequence (P05187 whole entry, looked up): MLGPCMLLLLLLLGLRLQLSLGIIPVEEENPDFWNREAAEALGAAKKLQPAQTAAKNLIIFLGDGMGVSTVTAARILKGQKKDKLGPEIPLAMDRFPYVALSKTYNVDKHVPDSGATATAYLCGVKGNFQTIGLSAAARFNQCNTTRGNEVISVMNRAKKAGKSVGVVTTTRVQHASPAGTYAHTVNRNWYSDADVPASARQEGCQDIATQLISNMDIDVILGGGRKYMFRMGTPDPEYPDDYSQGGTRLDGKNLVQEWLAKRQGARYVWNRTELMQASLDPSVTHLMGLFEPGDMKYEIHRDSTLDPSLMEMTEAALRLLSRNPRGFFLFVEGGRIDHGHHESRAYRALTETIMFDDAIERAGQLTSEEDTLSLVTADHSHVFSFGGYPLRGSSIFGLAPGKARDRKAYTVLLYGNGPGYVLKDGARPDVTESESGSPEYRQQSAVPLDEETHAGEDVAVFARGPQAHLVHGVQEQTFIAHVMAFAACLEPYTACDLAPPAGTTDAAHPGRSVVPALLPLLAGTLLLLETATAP
CYP2C9 inhib: blockers of cytochrome P450 2C9 activity – biochemical, luminescence, ADME assay, primary screen | P11712 | CYP2C9 Supersomes, luciferin-H conversion | inhibition, % at 5 µM | 96,000 tested, 20% active | AID 777, 2007;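 active = blocking of liver enzyme CYP2C9 beyond about 50% at 5 µM, limit read from the data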
CYP2C19 activ: human CYP2C19 activators, primary screen, biochemical, luminescence | 96,000 tested, under 10 active | activation factor at 5 µM | AID 1025, 2008 | recombinant CYP2C19, luciferin-H EGE luminescence; hits give high values; 0 = fully inhibited enzyme, 1 = untreated enzyme;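 active = activation factor of at least 2 at 5 µM in the primary screen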;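 note: 0 = wells with 2.5 mM tranylcypromine and 1 = vehicle-only wells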
CYP2C9 activ: human CYP2C9 activators, primary screen, biochemical, luminescence; activation factor at 5 µM; 96,000 tested, 1.4% active; recombinant CYP2C9, luciferin-H conversion; hits give high values; factor 1 = untreated enzyme, 0 = blocked; Cytochrome P450 2C9 (Homo sapiens), P11712;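 active = activation factor of 2 or more for CYP2C9 at a 5 µM dose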;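 note: 0 = sulfaphenazole-blocked wells and 1 = vehicle-only wells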
CYP2C19 inhib: blockers of cytochrome P450 2C19 activity – biochemical, luminescence, ADME assay, primary screen. AID 778, 2007. inhibition, % at 5 µM. P33261. 96,000 tested, 21% active. CYP2C19 Supersomes, luciferin-H EGE luminescence, 30 min;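 active = CYP2C19 inhibition above a set limit at 5 µM in the primary screen, cut at about 50% in these data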;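 note: plate controls were negative control wells for no effect and 2.5 mM tranylcypromine positive control for full effect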
* marks the source's active call; other numbers are inactive results. Hits are enriched below; roughly 31% of the tested compounds scored in any of these assays.

SMILES	PLAP act	CYP2C9 inhib	CYP2C19 activ	CYP2C9 activ	CYP2C19 inhib
Cc1cccc(Nc2nc(-c3c(C)nc4ccccn34)cs2)c1	1.1	61.2*	0.7	0.4	33.0
C=CCn1c(=O)/c(=C/c2ccc(Cl)cc2)s/c1=C(/C#N)c1nnc2n1CCCCC2	1.4	78.3*	0.6	0.2	36.2
CC(C)c1nc(=S)c2ccccc2[nH]1	1.1	52.7*	0.4	0.5	62.7*
CCOC(=O)c1c(NC(=O)C2c3ccccc3Oc3ccccc32)sc(C(N)=O)c1C	0.8	78.4*	0.5	0.2	45.6
CSCC[C@@H](C(=O)NCc1cccs1)N1Cc2ccccc2C1=O	0.9	38.2	0.4	0.6	59.4*
C=CCn1c(SCc2nc3ccccc3c(=O)[nH]2)nnc1-c1cc2cc(Cl)ccc2o1	1.6	68.3*	0.6	0.3	45.0
COc1ccc(C)cc1NC(=O)c1cnc2sccn2c1=O	0.9	-9.1	1	1.1	3.5
COC(=O)COc1nc(C)c2c(c1C#N)CC(C)(C)OC2	0.9	5.3	0.8	0.9	18.9
Cc1cc(/C=N/n2cnnc2)c(C)n1-c1ccc(C(=O)O)cc1	1	6.8	1	0.9	-2.2
O=C(COc1ccccc1Cl)N1CCN(c2ncccn2)CC1	1.3	28.5	0.1	0.7	92.4*
N#CC1=C2SCC(O)(c3ccccc3)N2C(=O)CC1c1cccs1 (centres undefined)	0.9	99.3*	0.2	0	81.6*
Cc1ccc(N2C(=O)CSC2c2cccnc2)cc1F (centres undefined)	1.1	-6.2	0.9	1.1	11.6
COc1cc(-n2cnnn2)ccc1S(=O)(=O)N1CCOCC1	1.1	-3.3	1	1	-4.1
COC(=O)C(C)Sc1nnc(Cc2cc(=O)[nH]c(=O)[nH]2)n1-c1cc(C)ccc1C (centres undefined)	1.2	-1.4	1	1	1.3
CCC(=O)N1CCCc2cc(S(=O)(=O)N3CCN(c4ccccn4)CC3)ccc21	1.6	79.7*	0.5	0.2	50.1*
CCCCSc1nc(SCC(=O)NCc2ccco2)c2c3c(sc2n1)COC(C)(CC)C3 (centres undefined)	1.2	51.4*	0.9	0.5	13.3
COc1ccc(CN(C)C2CCCCC2)cc1	1.2	-28.9	0.4	1.3	64.2*
CCOC(=O)c1[nH]c(COC(=O)CCCOc2ccccc2)c(C(=O)OCC)c1C	1.4	80.2*	0.6	0.2	45.0
CCN(CC)C(NC(=O)c1ccccc1)C(=O)c1ccccc1 (centres undefined)	1.2	61.9*	0.4	0.4	59.6*
O=C(O)CC1Oc2ccc(Cl)cc2NC1=O (centres undefined)	0.9	55.4*	0.9	0.4	7.7
Cc1ccc2nc3ccc(N4CCN(C)CC4)nn3c(=O)c2c1	1.1	2.1	0.8	1	20.6
CCCc1[nH]nc2c1C1(CCOC1C)C(C#N)=C(N)O2 (centres undefined)	0.9	7.4	0.8	0.9	19.5
COc1ccc(C(=O)OCn2nnc3ccccc3c2=O)cc1OC	1	6.5	1	0.9	-1.4
CC(C)(C)n1nnnc1CN1CCN(C2CCCC2)CC1	1	-16.1	1	1.2	0.6
CC(=O)C1=C(C)NC(SCC(N)=O)=C(C#N)C1C (centres undefined)	0.8	-30.6	1.3	1.3	-25.8
SMILES	PLAP act	CYP2C9 inhib	CYP2C19 activ	CYP2C9 activ	CYP2C19 inhib
c1ccc2c(c1)oc1c(N3CCN(Cc4ccc5c(c4)OCO5)CC3)ncnc12	1.5	86.0*	0.2	0.1	81.5*
C/C(CC(C)(C)C1CCCCC1)=N\NC(N)=S	0.8	34.6	0.1	0.7	93.1*
CN(C)C(=O)C(=O)c1c(-c2ccccc2)cc2ccccn12	1	22.6	0.7	0.8	28.6
c1ccc(Oc2nc(N3CCOCC3)nc(N3CCOCC3)n2)cc1	1	25.0	0.8	0.8	16.0
NC(=O)c1cc2n(n1)C(C(F)(F)F)CC(c1ccco1)N2 (centres undefined)	1.1	-16.7	1.1	1.2	-8.5
COc1ccc(N2CCCn3c2nc2c3c(=O)n(Cc3ccc(F)cc3)c(=O)n2C)c(OC)c1	1.4	-7.9	1	1.1	1.4
COc1cc2c(cc1OC)CN(CC(=O)Nc1ccccc1C#N)CC2	1.5	60.3*	0.5	0.4	54.6*
CCCCCn1c(SCCc2ccccc2)nc2c1c(=O)[nH]c(=O)n2C	1	60.9*	0.6	0.4	39.7
CCC(C)(C)NC(=O)C(c1ccc(F)cc1)N(Cc1ccco1)C(=O)c1snc(C(N)=O)c1N (centres undefined)	1.1	-5.8	1	1.1	-2.6
CCOC(=O)c1cnc(-c2ccccc2)[nH]c1=O	1	54.8*	0.9	0.5	10.8
COC(=O)COc1ccc(S(=O)(=O)NCc2cccnc2)cc1C	0.8	1.5	0.6	1	38.6
Cc1ccc(S(=O)(=O)N[C@@H](CC(C)C)C(=O)NCc2ccco2)cc1	0.8	16.8	0.9	0.8	8.0
CCn1c(COc2ccccc2C)nnc1SCC(=O)CC(=O)Nc1ccccc1	1.7	54.8*	0.7	0.5	34.7
CC(C)(C)C(=O)Nc1cccc(C(=O)c2cccc(NC(=O)C(C)(C)C)c2)c1	0.9	21.8	0.5	0.8	54.8*
CCOC(=O)c1csc(NC(=O)CSc2nnnn2-c2ccc(OC)c(OC)c2)n1	1.1	-7.4	1.1	1.1	-8.1
CNC(=O)c1ccc(-c2sc3nc(N4CCOCC4)c4c(c3c2N)CC(C)(C)OC4)o1	1.4	51.5*	0.9	0.5	5.4
COCCn1c(SCC(=O)Nc2nnc(C)s2)nnc1-c1c[nH]c2ccccc12	1.3	51.3*	0.8	0.5	18.8
COC(=O)Nc1ccc(OCc2ccccc2)cc1	1	19.5	0.5	0.8	46.2
CC12CCC(C(=O)NCc3ccc(Cl)cc3)(OC1=O)C2(C)C (centres undefined)	1.1	46.2	0.2	0.5	83.6*
O=C(c1cccs1)N1CCc2ccccc21	0.8	-4.3	0.9	1	14.8

Screening results: PubChem BioAssay, Sanford-Burnham Center for Chemical Genomics
